# Measurements reported in article PMC7862700, “An all-to-all approach to the identification of sequence-specific readers for epigenetic DNA modifications on cytosine”.
# Assays:
# Experiment in all cases: DAPPL (digital affinity profiling via proximity ligation, sequencing); 10 mM Tris-HCl pH 7.5, 50 mM NaCl, 1 mM DTT, 4% glycerol, room temperature, 30 min; GST-TFs on glutathione beads, 16-mer random dsDNA library, 0.1% formaldehyde crosslink after washing; high values mean tight binding
# FLI1 = biological target: T1, FLI1 (Homo sapiens, UniProt Q01543 1-452); details: protein: recombinant; tags: N-terminal GST; dsDNA, one strand shown
# T1 sequence: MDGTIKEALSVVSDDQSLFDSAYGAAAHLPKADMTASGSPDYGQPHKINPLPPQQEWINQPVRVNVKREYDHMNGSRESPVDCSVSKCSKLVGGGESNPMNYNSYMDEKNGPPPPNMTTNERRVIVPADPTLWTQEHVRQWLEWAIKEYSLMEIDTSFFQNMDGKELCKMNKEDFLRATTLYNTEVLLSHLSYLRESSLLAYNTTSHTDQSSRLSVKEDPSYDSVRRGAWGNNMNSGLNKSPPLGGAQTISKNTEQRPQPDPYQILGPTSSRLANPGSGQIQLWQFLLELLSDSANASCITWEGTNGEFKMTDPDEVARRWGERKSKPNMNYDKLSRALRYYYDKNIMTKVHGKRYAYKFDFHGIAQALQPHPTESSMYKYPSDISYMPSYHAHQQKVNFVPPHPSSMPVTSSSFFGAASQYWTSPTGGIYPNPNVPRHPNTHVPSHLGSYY
# Procedure, shortened: (§1)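 Binding signal is defined as a hexamer's read frequency for one factor over its frequency for the tag-only sample. To obtain reads, GST-fused human transcription factors were expressed in yeast, captured on glutathione beads, barcoded with DNA and pooled with that sample. Pools met 200 nmole of a 16-mer random double-stranded DNA library in Tris/NaCl/DTT/glycerol buffer for 30 min at room temperature before washing, 0.1% formaldehyde crosslinking, proximity ligation (BsaI/T4 ligase, 1 h, 37 °C), PCR and Illumina NextSeq500 sequencing.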
# ELK1 = biological target: T2, ELK1 (Homo sapiens, UniProt P19419 1-428); details: protein: recombinant; tags: N-terminal GST; dsDNA, one strand shown
# T2 sequence: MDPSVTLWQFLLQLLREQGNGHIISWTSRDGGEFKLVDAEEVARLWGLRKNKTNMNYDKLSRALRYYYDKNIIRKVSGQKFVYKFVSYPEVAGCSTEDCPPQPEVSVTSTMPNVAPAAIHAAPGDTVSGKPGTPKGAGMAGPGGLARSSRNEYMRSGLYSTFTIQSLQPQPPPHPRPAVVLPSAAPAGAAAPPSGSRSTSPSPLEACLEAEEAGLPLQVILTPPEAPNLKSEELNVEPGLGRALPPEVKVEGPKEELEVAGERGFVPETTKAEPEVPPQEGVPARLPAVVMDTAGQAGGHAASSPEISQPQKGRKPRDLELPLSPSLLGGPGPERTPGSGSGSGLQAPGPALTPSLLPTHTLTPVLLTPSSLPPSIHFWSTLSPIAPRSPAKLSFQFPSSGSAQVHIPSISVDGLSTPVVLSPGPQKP
# Procedure, shortened: as §1
# GABPA = biological target: T3, GABPA (Homo sapiens, UniProt Q06546 1-454); details: protein: recombinant; tags: N-terminal GST; dsDNA, one strand shown
# T3 sequence: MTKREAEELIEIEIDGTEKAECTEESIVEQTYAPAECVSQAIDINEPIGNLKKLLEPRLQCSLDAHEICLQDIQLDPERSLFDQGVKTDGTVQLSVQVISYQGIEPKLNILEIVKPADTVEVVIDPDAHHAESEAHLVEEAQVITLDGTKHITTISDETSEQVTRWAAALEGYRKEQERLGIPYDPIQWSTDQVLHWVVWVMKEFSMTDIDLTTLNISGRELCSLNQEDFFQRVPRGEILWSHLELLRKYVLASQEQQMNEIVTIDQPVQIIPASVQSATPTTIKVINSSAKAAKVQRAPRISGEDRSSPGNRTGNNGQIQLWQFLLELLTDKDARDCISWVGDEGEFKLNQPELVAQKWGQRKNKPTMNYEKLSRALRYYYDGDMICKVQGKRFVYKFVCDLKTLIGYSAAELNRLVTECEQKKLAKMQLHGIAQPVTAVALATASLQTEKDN
# Procedure, shortened: as §1
# ERG = biological target: T4, ERG (Homo sapiens, UniProt P11308 1-479); details: protein: recombinant; tags: N-terminal GST; dsDNA, one strand shown
# T4 sequence: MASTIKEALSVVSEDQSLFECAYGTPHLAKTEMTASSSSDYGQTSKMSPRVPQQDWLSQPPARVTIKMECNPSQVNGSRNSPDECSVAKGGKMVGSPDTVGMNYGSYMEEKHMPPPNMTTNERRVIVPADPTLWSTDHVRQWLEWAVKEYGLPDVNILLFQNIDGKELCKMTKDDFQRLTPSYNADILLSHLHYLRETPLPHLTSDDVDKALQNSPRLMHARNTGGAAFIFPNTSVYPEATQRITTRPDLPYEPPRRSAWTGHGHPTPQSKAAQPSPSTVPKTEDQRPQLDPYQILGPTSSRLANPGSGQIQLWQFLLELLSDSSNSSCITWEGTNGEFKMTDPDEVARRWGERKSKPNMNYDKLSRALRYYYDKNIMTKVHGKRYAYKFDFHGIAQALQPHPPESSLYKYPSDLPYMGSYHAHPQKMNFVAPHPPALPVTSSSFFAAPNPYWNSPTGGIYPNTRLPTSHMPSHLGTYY
# Procedure, shortened: as §1
# ELF1 = ELF1 (Homo sapiens, UniProt P32519 1-619); details: protein: recombinant; tags: N-terminal GST; dsDNA, one strand shown
# Chain of ELF1 (P32519 whole entry): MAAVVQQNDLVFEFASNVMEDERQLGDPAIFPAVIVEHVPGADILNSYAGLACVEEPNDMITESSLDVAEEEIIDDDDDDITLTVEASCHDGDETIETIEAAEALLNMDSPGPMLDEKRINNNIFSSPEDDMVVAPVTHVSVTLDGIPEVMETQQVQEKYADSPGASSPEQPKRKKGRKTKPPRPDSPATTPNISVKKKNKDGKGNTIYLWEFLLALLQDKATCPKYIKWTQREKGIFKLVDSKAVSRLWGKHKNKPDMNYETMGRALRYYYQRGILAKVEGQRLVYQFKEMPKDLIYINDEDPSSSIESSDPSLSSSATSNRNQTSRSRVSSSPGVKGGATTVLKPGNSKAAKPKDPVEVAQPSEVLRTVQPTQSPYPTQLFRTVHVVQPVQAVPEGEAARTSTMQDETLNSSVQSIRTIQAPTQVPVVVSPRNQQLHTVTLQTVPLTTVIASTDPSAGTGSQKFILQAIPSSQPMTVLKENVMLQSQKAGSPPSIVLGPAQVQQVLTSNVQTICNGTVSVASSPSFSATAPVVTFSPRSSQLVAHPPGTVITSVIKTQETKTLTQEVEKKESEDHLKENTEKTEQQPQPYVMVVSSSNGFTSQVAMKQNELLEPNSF
# Procedure, shortened: as §1
# EHF = biological target: T5, EHF (Homo sapiens, UniProt Q9NZC4 1-300); details: protein: recombinant; tags: N-terminal GST; dsDNA, one strand shown
# T5 sequence: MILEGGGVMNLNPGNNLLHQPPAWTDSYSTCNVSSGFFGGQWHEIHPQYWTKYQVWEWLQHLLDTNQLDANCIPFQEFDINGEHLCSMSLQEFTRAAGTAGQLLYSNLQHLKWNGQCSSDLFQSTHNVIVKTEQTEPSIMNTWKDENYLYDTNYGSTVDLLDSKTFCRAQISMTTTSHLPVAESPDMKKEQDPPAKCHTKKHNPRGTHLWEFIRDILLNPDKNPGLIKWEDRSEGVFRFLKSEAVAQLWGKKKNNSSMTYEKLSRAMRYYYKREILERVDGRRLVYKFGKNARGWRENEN
# Procedure, shortened: as §1
# SPI1 = SPI1 (Homo sapiens, UniProt P17947 1-270); details: protein: recombinant; tags: N-terminal GST; dsDNA, one strand shown
# Procedure, shortened: as §1
# SPIB = SPIB (Homo sapiens, UniProt Q01892 1-262); details: protein: recombinant; tags: N-terminal GST; dsDNA, one strand shown
# Chain of SPIB (Q01892 whole entry): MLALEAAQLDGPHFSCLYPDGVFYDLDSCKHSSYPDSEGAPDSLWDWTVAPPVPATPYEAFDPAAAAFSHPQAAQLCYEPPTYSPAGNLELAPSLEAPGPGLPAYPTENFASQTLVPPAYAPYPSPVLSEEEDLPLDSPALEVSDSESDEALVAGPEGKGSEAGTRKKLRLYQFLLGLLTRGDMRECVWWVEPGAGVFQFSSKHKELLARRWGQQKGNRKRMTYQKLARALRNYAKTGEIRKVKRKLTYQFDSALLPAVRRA
# Procedure, shortened: as §1
# ELK3 = biological target: T6, ELK3 (Homo sapiens, UniProt P41970 1-407); details: protein: recombinant; tags: N-terminal GST; dsDNA, one strand shown
# T6 sequence: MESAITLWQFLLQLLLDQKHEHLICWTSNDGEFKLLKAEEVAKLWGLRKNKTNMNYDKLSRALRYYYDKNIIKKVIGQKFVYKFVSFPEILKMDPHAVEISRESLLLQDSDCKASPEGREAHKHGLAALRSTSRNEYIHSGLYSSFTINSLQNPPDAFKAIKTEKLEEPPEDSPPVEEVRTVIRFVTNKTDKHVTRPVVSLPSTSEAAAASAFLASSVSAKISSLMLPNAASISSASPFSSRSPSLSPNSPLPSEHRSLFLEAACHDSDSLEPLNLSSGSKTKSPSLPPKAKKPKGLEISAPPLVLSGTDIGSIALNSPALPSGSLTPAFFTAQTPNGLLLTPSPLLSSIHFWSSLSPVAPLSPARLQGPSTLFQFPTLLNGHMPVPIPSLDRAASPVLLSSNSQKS
# Procedure, shortened: as §1
# FEV = biological target: T7, FEV (Homo sapiens, UniProt Q99581 1-238); details: protein: recombinant; tags: N-terminal GST; dsDNA, one strand shown
# T7 sequence: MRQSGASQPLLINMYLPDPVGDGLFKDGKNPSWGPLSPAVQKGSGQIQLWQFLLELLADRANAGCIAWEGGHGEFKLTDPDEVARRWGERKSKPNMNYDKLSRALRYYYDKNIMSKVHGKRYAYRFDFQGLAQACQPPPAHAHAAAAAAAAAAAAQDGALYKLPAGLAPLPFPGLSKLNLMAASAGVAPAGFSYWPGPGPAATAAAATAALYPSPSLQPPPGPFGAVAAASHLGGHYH
# Procedure, shortened: as §1
# ETV5 = ETV5 (Homo sapiens, UniProt P41161 1-510); details: protein: recombinant; tags: N-terminal GST; dsDNA, one strand shown
# Chain of ETV5 (P41161 whole entry): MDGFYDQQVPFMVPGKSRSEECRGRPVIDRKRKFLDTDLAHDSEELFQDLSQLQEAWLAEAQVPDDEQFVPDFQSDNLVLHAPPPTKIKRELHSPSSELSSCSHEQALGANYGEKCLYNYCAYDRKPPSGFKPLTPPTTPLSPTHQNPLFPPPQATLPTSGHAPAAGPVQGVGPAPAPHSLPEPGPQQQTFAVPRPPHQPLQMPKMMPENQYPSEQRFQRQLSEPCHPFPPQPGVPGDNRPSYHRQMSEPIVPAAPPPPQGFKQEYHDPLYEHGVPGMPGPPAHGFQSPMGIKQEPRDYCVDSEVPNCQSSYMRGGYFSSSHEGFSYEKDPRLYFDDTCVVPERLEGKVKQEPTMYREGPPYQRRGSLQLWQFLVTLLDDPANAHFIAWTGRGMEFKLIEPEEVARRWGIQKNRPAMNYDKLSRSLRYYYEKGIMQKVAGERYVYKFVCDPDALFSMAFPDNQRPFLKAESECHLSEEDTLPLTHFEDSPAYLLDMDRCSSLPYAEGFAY
# Procedure, shortened: as §1
# HSF1 = HSF1 (Homo sapiens, UniProt Q00613 1-529); details: protein: recombinant; tags: N-terminal GST; chain copies: 3; dsDNA, one strand shown
# Chain of HSF1 (Q00613 whole entry): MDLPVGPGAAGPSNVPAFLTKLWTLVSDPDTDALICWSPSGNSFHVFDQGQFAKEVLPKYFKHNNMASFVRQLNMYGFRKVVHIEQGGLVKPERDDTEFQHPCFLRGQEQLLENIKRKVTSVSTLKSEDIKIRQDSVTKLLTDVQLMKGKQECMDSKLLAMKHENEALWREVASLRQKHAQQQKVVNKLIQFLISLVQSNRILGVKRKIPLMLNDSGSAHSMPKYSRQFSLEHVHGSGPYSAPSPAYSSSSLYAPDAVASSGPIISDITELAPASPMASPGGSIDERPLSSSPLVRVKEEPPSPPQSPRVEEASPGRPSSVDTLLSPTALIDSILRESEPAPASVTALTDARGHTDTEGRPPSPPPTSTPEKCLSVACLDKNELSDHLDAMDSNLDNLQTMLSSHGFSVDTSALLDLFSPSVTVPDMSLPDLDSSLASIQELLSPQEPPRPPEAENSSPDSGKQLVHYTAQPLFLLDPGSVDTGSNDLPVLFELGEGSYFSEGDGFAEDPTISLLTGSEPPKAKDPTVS
# Procedure, shortened: as §1
# SPIC = biological target: T8, SPIC (Homo sapiens, UniProt Q8N5J4 1-248); details: protein: recombinant; tags: N-terminal GST; dsDNA, one strand shown
# T8 sequence: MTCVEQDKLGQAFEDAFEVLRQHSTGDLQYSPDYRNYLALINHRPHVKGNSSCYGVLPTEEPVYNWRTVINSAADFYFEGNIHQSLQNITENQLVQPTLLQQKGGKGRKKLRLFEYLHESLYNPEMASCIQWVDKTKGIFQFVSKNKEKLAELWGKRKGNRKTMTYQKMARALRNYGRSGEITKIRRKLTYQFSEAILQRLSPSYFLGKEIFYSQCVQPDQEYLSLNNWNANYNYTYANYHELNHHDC
# Procedure, shortened: as §1
# ELF4 = ELF4 (Homo sapiens, UniProt Q99607 1-663); details: protein: recombinant; tags: N-terminal GST; dsDNA, one strand shown
# Chain of ELF4 (Q99607 whole entry): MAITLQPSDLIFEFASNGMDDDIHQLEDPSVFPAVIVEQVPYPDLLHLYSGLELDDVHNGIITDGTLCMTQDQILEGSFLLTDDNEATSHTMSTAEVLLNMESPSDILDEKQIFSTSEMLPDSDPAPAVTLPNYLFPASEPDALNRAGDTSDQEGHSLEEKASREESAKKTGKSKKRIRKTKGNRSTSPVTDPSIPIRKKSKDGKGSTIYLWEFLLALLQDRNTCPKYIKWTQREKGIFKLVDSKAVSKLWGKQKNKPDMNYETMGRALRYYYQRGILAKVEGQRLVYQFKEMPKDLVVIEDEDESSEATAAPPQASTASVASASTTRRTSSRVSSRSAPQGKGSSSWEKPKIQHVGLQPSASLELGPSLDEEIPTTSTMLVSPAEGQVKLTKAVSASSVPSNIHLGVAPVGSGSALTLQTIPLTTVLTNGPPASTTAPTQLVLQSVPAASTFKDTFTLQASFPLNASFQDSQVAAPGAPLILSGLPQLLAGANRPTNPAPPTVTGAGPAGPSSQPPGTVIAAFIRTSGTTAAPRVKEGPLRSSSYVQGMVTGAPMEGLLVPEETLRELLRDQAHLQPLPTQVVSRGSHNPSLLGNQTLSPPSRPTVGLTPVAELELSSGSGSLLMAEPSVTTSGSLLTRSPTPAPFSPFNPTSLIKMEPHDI
# Procedure, shortened: as §1
# ELK4 = biological target: T9, ELK4 (Homo sapiens, UniProt P28324-2 1-405); details: protein: recombinant; tags: N-terminal GST; dsDNA, one strand shown
# T9 sequence: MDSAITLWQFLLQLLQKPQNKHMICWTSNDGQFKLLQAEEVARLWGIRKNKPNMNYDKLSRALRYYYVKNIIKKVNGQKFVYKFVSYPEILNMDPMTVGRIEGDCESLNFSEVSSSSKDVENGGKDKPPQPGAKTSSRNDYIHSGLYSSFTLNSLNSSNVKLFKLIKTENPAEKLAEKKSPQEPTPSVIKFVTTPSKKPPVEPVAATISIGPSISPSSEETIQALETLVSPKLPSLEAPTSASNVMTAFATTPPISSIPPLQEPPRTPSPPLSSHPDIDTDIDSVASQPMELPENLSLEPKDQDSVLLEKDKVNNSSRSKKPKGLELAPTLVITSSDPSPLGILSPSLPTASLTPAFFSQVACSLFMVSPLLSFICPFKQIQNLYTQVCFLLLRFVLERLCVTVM
# Procedure, shortened: as §1
# ETV2 = biological target: T10, ETV2 (Homo sapiens, UniProt O00321 1-342); details: protein: recombinant; tags: N-terminal GST; dsDNA, one strand shown
# T10 sequence: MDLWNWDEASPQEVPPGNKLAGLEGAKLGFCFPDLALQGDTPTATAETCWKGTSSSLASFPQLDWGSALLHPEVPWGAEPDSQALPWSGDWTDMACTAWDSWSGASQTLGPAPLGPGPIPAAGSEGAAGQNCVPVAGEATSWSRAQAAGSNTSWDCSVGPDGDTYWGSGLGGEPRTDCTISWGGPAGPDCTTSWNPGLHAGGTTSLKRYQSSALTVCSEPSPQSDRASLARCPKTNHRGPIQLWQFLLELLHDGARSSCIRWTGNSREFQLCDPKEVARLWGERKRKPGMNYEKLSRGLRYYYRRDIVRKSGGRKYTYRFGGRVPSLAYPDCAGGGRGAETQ
# Procedure, shortened: as §1
# ELF3 = biological target: T11, ELF3 (Homo sapiens, UniProt P78545 1-371); details: protein: recombinant; tags: N-terminal GST; dsDNA, one strand shown
# T11 sequence: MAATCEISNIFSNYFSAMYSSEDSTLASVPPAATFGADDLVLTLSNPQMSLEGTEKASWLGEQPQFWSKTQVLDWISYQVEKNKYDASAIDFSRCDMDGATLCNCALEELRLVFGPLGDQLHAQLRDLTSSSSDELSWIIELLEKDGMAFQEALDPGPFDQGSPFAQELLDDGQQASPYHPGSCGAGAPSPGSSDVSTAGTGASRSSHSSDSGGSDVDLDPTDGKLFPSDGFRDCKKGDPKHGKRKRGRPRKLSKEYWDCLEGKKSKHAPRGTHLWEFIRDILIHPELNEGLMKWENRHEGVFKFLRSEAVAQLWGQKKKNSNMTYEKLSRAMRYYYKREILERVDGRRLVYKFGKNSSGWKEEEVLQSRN
# Procedure, shortened: as §1
# CRX = CRX (Homo sapiens, UniProt O43186 1-299); details: protein: recombinant; tags: N-terminal GST; dsDNA, one strand shown
# Chain of CRX (O43186 whole entry): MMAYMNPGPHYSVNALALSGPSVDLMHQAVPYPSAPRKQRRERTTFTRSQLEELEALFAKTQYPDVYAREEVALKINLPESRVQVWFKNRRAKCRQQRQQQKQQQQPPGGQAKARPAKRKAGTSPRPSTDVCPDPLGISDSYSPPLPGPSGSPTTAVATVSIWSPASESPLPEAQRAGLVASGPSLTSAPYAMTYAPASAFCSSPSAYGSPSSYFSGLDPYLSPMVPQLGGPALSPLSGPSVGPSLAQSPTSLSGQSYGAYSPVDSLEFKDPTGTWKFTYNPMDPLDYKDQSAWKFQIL
# Procedure, shortened: as §1
# ETV1 = ETV1 (Homo sapiens, UniProt P50549 1-477); details: protein: recombinant; tags: N-terminal GST; dsDNA, one strand shown
# Chain of ETV1 (P50549 whole entry): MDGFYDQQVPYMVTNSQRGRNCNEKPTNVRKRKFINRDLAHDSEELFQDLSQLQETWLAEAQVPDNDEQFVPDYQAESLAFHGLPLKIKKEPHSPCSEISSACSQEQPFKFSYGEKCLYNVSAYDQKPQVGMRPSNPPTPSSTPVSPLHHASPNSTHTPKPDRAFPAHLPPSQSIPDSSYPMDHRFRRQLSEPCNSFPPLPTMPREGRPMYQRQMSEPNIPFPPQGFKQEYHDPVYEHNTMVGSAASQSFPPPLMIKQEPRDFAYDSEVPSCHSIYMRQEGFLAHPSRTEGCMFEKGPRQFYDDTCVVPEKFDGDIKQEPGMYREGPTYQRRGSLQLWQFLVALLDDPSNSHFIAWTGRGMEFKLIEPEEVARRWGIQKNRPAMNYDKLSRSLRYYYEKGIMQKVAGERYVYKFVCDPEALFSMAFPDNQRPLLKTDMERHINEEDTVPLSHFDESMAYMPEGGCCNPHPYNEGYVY
# Procedure, shortened: as §1
sequence,measurement,setting,value
TTATGT,binding signal,FLI1,"1.3 fold enrichment (6-mer frequency, TF over GST control)"
same,binding signal,ELK1,"1.3 fold enrichment (6-mer frequency, TF over GST control)"
same,binding signal,GABPA,"1.27 fold enrichment (6-mer frequency, TF over GST control)"
same,binding signal,ERG,"1.31 fold enrichment (6-mer frequency, TF over GST control)"
same,binding signal,ELF1,"1.24 fold enrichment (6-mer frequency, TF over GST control)"
same,binding signal,EHF,"1.28 fold enrichment (6-mer frequency, TF over GST control)"
same,binding signal,SPI1,"1.31 fold enrichment (6-mer frequency, TF over GST control)"
same,binding signal,SPIB,"1.32 fold enrichment (6-mer frequency, TF over GST control)"
same,binding signal,ELK3,"1.22 fold enrichment (6-mer frequency, TF over GST control)"
same,binding signal,FEV,"1.15 fold enrichment (6-mer frequency, TF over GST control)"
same,binding signal,ETV5,"1.38 fold enrichment (6-mer frequency, TF over GST control)"
same,binding signal,HSF1,"1.63 fold enrichment (6-mer frequency, TF over GST control)"
same,binding signal,SPIC,"1.17 fold enrichment (6-mer frequency, TF over GST control)"
same,binding signal,ELF4,"1.38 fold enrichment (6-mer frequency, TF over GST control)"
same,binding signal,ELK4,"1.38 fold enrichment (6-mer frequency, TF over GST control)"
same,binding signal,ETV2,"1.13 fold enrichment (6-mer frequency, TF over GST control)"
same,binding signal,ELF3,"1.41 fold enrichment (6-mer frequency, TF over GST control)"
same,binding signal,CRX,"2.24 fold enrichment (6-mer frequency, TF over GST control)"
same,binding signal,ETV1,"1.29 fold enrichment (6-mer frequency, TF over GST control)"
